# Source: PubChem BioAssay AID651813 (National Center for Advancing Translational Sciences (NCATS), 2012)
# About 1,100 (52%) of roughly 2,100 compounds were called active. Roughly 27% stayed inconclusive and do not appear here. So high a share suggests a set chosen from earlier hits. The list shows a part of the results. Unmarked numbers belong to inactive results. Calls come from the whole dose curve; as a rule, active = well fitted inhibition curve with a large enough effect; inconclusive = small, poorly fitted or top-dose-only effect; inactive = no such curve, though single readings can be large or run the other way.
# Target: DNA dC->dU-editing enzyme APOBEC-3G (Homo sapiens) (UniProt Q9HC16)
# Sequence (Q9HC16 whole entry, looked up): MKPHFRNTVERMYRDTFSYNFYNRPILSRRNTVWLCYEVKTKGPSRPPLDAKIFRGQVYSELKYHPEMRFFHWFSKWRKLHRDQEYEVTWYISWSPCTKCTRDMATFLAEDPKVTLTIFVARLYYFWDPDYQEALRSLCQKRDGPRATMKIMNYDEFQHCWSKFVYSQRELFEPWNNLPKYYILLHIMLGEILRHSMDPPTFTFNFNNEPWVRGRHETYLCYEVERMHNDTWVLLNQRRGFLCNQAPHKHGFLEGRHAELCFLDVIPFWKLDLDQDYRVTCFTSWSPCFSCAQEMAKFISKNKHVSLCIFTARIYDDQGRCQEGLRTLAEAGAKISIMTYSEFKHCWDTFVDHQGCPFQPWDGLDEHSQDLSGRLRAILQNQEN
# Assay: qHTS for inhibitors of Vif-A3G interactions: Cherry picks counterscreen;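 note: hits raise yellow fluorescence by blocking Vif-driven A3G-eYFP degradation; nearly all actives have a fitted effect of over 70% in size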;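 for max response: max response given as percent of control signal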
# Details: HeLa A3G-eYFP + Vif (tagged APOBEC3G with the HIV-1 protein that degrades it), eYFP fluorescence, 24 h
# Outline: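 HeLa cells stably expressing A3G-eYFP and Vif were treated for 24 h at 37 deg C with compounds at several concentrations; yellow fluorescence (Ex 488 nm, Em 500-530 nm) read by Acumen Explorer, MG132 as positive control.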
# Potency is the fitted concentration of half-maximal effect.
SMILES,max response [%],Potency
COC(=O)c1cccc(NS(=O)(=O)c2ccc(OC)cc2)c1C,–,7.04 µM (active)
COc1cc(C(=O)NCCOc2cc(C)cc(C)c2)cc(OC)c1OC,–,3.14 µM (active)
COc1ccccc1/C=N/NC(=S)Nc1cccnc1,-12.2,–
Cc1ccc2c(c1C)NC(=O)CC(c1ccccc1O)=N2,-6.13,–
Cn1ccnc1Sc1nc2ccccc2nc1NS(=O)(=O)c1ccccc1,-7.62,–
CCCN1CCC(=NNc2ccc(S(=O)(=O)N3CCOCC3)cc2[N+](=O)[O-])CC1,–,14 µM (active)
COc1ccc2nccc(/C=C/c3ccc(N(C)C)cc3)c2c1,–,18.4 µM (active)
Cc1noc(C)c1COc1cccc(C(=O)OC(C)C(=O)Nc2ccc3c(c2)OCO3)c1 (stereo unspecified),–,3.53 µM (active)
C=C(C(=O)c1ccccc1)C(C(=C)C(=O)c1ccccc1)c1ccc(OC)cc1,–,9.94 µM (active)
CC(C)CN(CC(C)C)S(=O)(=O)c1ccc(C(=O)Nc2sc3c(c2C(N)=O)CCN(C(C)C)C3)cc1,–,18.4 µM (active)
CCCSc1nnc(N2C(=O)C(O)=C(C(=O)c3ccco3)C2c2ccccc2F)s1 (stereo unspecified),-7.3,–
Oc1ccc(C=NNC(=S)Nc2ccc(F)cc2)c(O)c1,-25.9,–
CS(=O)(=O)N(CC(=O)N1CCN(Cc2ccccc2)CC1)c1ccccc1F,-9.78,–
COC(=O)c1cc(C(=O)N2CCN(c3ccccc3OC)CC2)cc([N+](=O)[O-])c1,–,1.12 µM (active)
COc1cc(CCC(=O)Nc2nnc(C)s2)cc(OC)c1OC,–,8.86 µM (active)
CCC(=O)Nc1ccccc1-c1nc2ccccc2n(C(C)C(=O)Nc2ccc(OC)cc2)c1=O (stereo unspecified),–,8.2 µM (active)
CSc1nc(Sc2ccccc2Cl)c2ccccc2n1,-6.36,–
Cc1ccc(Nc2nc(Cl)c(C=O)s2)cc1Cl,–,13 µM (active)
O=c1[nH]c2ccccc2nc1/C=C(\O)c1cccs1,–,4.61 µM (active)
c1ccc2c(c1)Cc1cc3ccccc3nc1-2,–,1.64 µM (active)
COc1cc(/C=C/c2ccnc3ccccc23)ccc1N(C)C,–,18.4 µM (active)
C=CCN1C(=O)/C(=C\C=C2\N(C)c3ccccc3C2(C)C)SC1=S,–,0.291 µM (active)
Cc1noc(C)c1CSc1nc2ccccc2c(=O)n1-c1ccccc1,–,4.98 µM (active)

SMILES,max response [%],Potency
CCc1cccc2c(C(O)c3c[nH]c4ccccc34)c[nH]c12 (stereo unspecified),–,20.6 µM (active)
O=C(NC1C/C(=N/O)c2cc3c(cc21)OCO3)C(F)(F)F (stereo unspecified),-1.11,–
COc1ccc(N/C=C\C(=O)c2ccc(Br)cc2)cc1OC,–,18.4 µM (active)
CN(C)c1ccccc1-c1cc(NC=O)c2ncc(-c3cccc(C(F)(F)F)c3)n2c1,–,12.5 µM (active)
O=c1oc2cc(O)ccc2cc1-c1nc(-c2ccc(Cl)c(Cl)c2)cs1,–,1.16 µM (active)
COc1ccc(-c2ccc3c(c2)S(=O)(=O)c2cccc(C(=O)NCc4cccc(OC(F)(F)F)c4)c2C3=O)cc1OC,–,3.26 µM (active)
O=C1NC(=Nc2ccc(O)cc2)S/C1=C/c1ccco1,–,8.86 µM (active)
Cc1cccc(Cn2c(=O)n(CCCC(=O)NCc3ccco3)c(=O)c3ccccc32)c1,–,14 µM (active)
CC(=O)N1CCc2nc3sc(C(=O)c4ccc(F)cc4)c(N)c3c(C(F)(F)F)c2C1,–,18.4 µM (active)
CC#Cc1cc2c(cc1O)CCC1C2CCC2(C)C(O)CCC12 (stereo unspecified),–,4.44 µM (active)
Cc1ccc(C(=O)NCCn2c(N)c(C#N)c3nc4ccccc4nc32)cc1,–,23.1 µM (active)
CCCc1nc2c(C)cc(Br)cn2c1Cc1ccccc1,-5.65,–
CC12CC3CC(C)(C1)CC(C(=O)NC(=S)N1CCOCC1)(C3)C2,-26.4,–
Cc1cc2nc(SCCOC(=O)Nc3cccc(Cl)c3)nc(C)c2cc1C,0.137,–
COc1cc(Cl)c(C)cc1Nc1nc2ccccc2nc1NS(=O)(=O)c1ccccc1,–,20.6 µM (active)
O=c1[nH]ncc2c3ccccc3n(Cc3cccc(Cl)c3)c12,–,18.4 µM (active)
O=C(CCCCl)Oc1ccc2cc(-c3ccc4ccccc4n3)c(=O)oc2c1,32.5,–
Cc1ccc(NC(=O)CO/N=C/c2ccc(N(C)C)cc2)cc1,–,23.1 µM (active)
O=C(/C=C/c1cccs1)NCc1ccc2c(c1)OCO2,-24.4,–
CC1=C(C(=O)Nc2cccc(F)c2)C(c2ccsc2)C2=C(CC(C)(C)CC2=O)N1 (stereo unspecified),–,1.98 µM (active)
COc1ccc(OC)c(NC(=O)Cn2cnc3onc(-c4ccc(Cl)cc4)c3c2=O)c1,9.98,–
CN(C)c1ccc(/C=C/c2ccnc3c(Cl)cccc23)cc1,–,11.6 µM (active)
O=C(/C=C/c1ccc([N+](=O)[O-])o1)NNC(=O)c1ccc(F)cc1,–,7.9 µM (active)

SMILES,max response [%],Potency
Cc1ccc(S(=O)(=O)C(C#N)c2nc3ccccc3nc2N2CCCC2)cc1 (stereo unspecified),–,16.4 µM (active)
CN(Cc1cnn(Cc2ccccc2)c1)C(=O)c1cccc(S(=O)(=O)N2CCOCC2)c1,–,11.2 µM (active)
COc1cc(OC)c(OC)cc1/C=C1\CC(C)C/C(=C\c2cc(OC)c(OC)cc2OC)C1=O (stereo unspecified),–,20.6 µM (active)
CN(C)c1ccc(/C=C2\Oc3ccc(C#Cc4cccc(N)c4)cc3C2=O)cc1,–,17.7 µM (active)
Cn1cccc1/C=C1\CC(C(C)(C)C)C/C(=C\c2cccn2C)C1=O (stereo unspecified),–,8.2 µM (active)
COc1cc2nc(/C=C/c3ccc(N(C)C)cc3)sc2cc1SC,–,5.17 µM (active)
c1ccc2c(CCc3c[nH]c4ccccc34)ccnc2c1,–,16.4 µM (active)
Cc1cccc2cc3c(N)c(C(=O)Nc4ccc(N5CCOCC5)cc4)sc3nc12,–,14 µM (active)
Cc1cc(C)nc(-n2nc(C)cc2NC(=O)c2ccc(F)cc2F)n1,-9.45,–
COc1cc(NC(=O)c2ccco2)c(C(=O)OCC(=O)c2c[nH]c3ccccc23)cc1OC,-2.18,–
Fc1ccc(-c2cnn3c(-c4cccs4)ccnc23)cc1,–,5.59 µM (active)
COc1ccc(C(=O)NC2CCCc3ccccc32)cc1[N+](=O)[O-] (stereo unspecified),–,7.04 µM (active)
Cc1ccc(C2=NN(S(=O)(=O)c3ccccc3)C(c3ccccc3O)C2)cc1 (stereo unspecified),–,13 µM (active)
CC(=O)c1cccc(-c2ccnc3c2CC(C(=O)NCc2ccco2)O3)c1 (stereo unspecified),–,1.58 µM (active)
CC(=O)Oc1c(-c2ccc(Br)o2)oc2ccccc2c1=O,-10.4,–
C=C(C)CNC(=S)N/N=C1\CCCCc2ccccc21,-14.6,–
O=C(N/N=C/c1ccc2c(c1)OCO2)c1cccc2ccccc12,–,9.94 µM (active)
COc1ccc(N=Cc2c(O)n(-c3cccc(C)n3)c(=O)c3ccccc23)c(OC)c1,–,6.51 µM (active)
COc1cccc(Cn2c(-c3nonc3N)nc3ccccc32)c1,–,1.25 µM (active)
CC(=O)Nc1sc2c(c1-c1nc3ccccc3s1)CCN(C(C)C)C2,–,18.4 µM (active)
Cc1ccc(S(=O)(=O)N2CCCCC2)cc1NC(=O)Cn1ncc(Cl)c(Cl)c1=O,–,12.5 µM (active)
O=C(NC(=S)Nc1c(Cl)cc(Cl)cc1Cl)c1ccccc1,6.93,–
CCN(CC)CCCNc1ccc2ncn3c4ccc(O)cc4c(=O)c1c23,–,23.1 µM (active)

SMILES,max response [%],Potency
CCOC(=O)c1c(NC(=O)CSc2nc3ccc(OC)cc3[nH]2)sc2c1CC(C)(C)NC2(C)C,-23,–
CN(/N=C/c1ccc(-c2ccc([N+](=O)[O-])cc2)o1)c1ccccc1,–,1.16 µM (active)
CCN(CC)c1ccc(/C=C/c2ccncc2)cc1,–,4.61 µM (active)
COc1ccc(N(C)S(=O)(=O)c2cccc3cccnc23)c(OC)c1,–,14 µM (active)
CC(C)(C)c1ccc(Oc2ccc(NC(=O)c3ccccc3C(=O)O)cn2)cc1,6.3,–
Cc1ccc(C(=O)c2cc([N+](=O)[O-])ccc2N2CCN(C)CC2)cc1,–,7.04 µM (active)
Cc1ccc2nc(SCC(=O)Nc3ccc4sc(C)nc4c3)c(C#N)cc2c1,–,18.4 µM (active)
NN=C1c2ccccc2C(=O)C1C(=O)C(c1ccccc1)c1ccccc1 (stereo unspecified),–,15.8 µM (active)
Nc1nc(-c2cc(O)ccc2[N+](=O)[O-])cc(-c2ccccc2)c1[N+](=O)[O-],–,14 µM (active)
CCN(CC)c1ccc2cc(C(N)=O)c(=N)oc2c1,60.6,–
Cc1ccc(Cc2c(C3CCCCC3)nc3ccc(C)cn23)cc1,27.2,–
c1ccc2c(-c3nc4ccccc4[nH]3)cccc2c1,–,11.2 µM (active)
CCOC(=O)c1ccc(NC(=S)Nc2cccc(C)n2)cc1,-9.19,–
COc1ccc(-n2c(O)c(/C=N/NS(=O)(=O)c3cccc([N+](=O)[O-])c3)c3ccccc3c2=O)cc1OC,–,12.5 µM (active)
Cc1cccc(C)c1OCCNC(=O)C(=O)NCc1ccco1,–,2.8 µM (active)
O=C1C=C(Nc2ccc(Cl)cc2Cl)CC(c2ccco2)C1 (stereo unspecified),–,5.59 µM (active)
N#Cc1c(C(F)(F)F)cc(-c2ccccc2)nc1SCc1nc(N)nc(N2CCOCC2)n1,–,2.91 µM (active)
O=[N+]([O-])c1cc(-c2nc(-c3ccccc3)no2)ccc1NCc1ccco1,–,10.3 µM (active)
Nc1c(C(=O)Nc2ccc(S(=O)(=O)N3CCCC3)cc2)sc2nc3ccc(OC(F)(F)F)cc3cc12,–,18.4 µM (active)
CCN(CC)c1nc(C=Cc2ccc(N(C)C)cc2)c2nccnc2n1,–,0.651 µM (active)
COc1ccc(N2CC(C(=O)N/N=C/c3ccc(C)cc3)CC2=O)cc1 (stereo unspecified),–,7.04 µM (active)
COC(=O)c1sccc1NC(=S)Nc1cc(C)cc(C)c1,5.75,–
